# Experimental data: PubChem BioAssay (NCATS)
# Inconclusive results are not listed. A call without a number means that no potency is given here. Some structures have more than one record in an assay (separate samples or runs), and their calls can disagree. Activity calls are given as the source filed them. Calls come from the whole dose curve; as a rule, active = well fitted curve in the direction sought with a large enough effect; inconclusive = small, poorly fitted or top-dose-only effect, or another doubt; inactive = no such curve, though single readings can be large; an effect the other way counts as inactive or inconclusive.
# Assay: Primary qHTS for inhibitors of nuclear receptor binding SET domain protein 2 (NSD2) in an RCH-ACV wild type WT cells (2C) (AID 1645877); note: nearly all actives have a fitted effect of over 70% in size; note: potency is the fitted concentration of half-maximal effect
# Details: RCH-ACV (leukaemia line) NSD2 WT (2C) viability, CellTiter-Glo, 72 h; series mostly up to 44.9 µM
row,SMILES,Potency
1,O=C(O)CNC(=O)c1c(O)c2ccccc2n(Cc2ccccc2)c1=O,inactive
2,O=c1cccc2n1CC1CNC[C@H]2C1,inactive
3,C#CC1(O)CCC2C3CCC4=CC(=O)CCC4(C)C3CCC21C (configuration not stated),inactive
4,O=c1[nH]c2ccccc2n1C1CCN(Cc2ccc(-c3[nH]c4cc5ncnc5cc4nc3-c3ccccc3)cc2)CC1,5.25 µM (active)
5,COc1cc([C@@H]2c3cc4c(cc3[C@@H](O)C3COC(=O)C32)OCO4)cc(OC)c1O (some centres not stated),0.372 µM (active)
6,CSCC[C@@H](NC(=O)[C@@H](Cc1ccccc1)NC(=O)CNC(=O)CNC(=O)[C@@H](N)Cc1ccc(O)cc1)C(=O)O,inactive
7,CCOC(=O)Nc1ccc(NCc2ccc(F)cc2)cc1N,inactive
8,COC(=O)c1cncn1C(C)c1ccccc1 (configuration not stated),inactive
9,O=C1C=CC[C@@H]2[C@H]3CCCN4CCC[C@@H](CN12)[C@@H]34,inactive
10,CN1[C@H]2CC(O)C[C@H]1[C@H]1O[C@H]12 (some centres not stated),inactive
11,CN[C@@H]1Cc2cccc3[nH]c(=O)n(c23)C1,inactive
12,CC(C)(C)c1cc(C=C(C#N)C#N)cc(Br)c1O,16.4 µM (active) and inactive
13,CCN1C[C@]2(OC(=O)c3ccccc3NC(C)=O)CC[C@H](OC)[C@@]34[C@H]5CC6[C@@H](OC)C[C@](O)(C(C[C@@H]23)[C@@H]14)[C@@]5(O)[C@@H]6OC,inactive
14,O=C(O)COc1ccccc1,inactive
15,COC1=C[C@@H]2[C@@H]3Cc4ccc(OC)c(O)c4[C@]2(CCN3C)CC1=O,inactive
16,COC(=O)[C@@H](N)CCCN=C(N)N[N+](=O)[O-],inactive
17,O=S(=O)(F)Cc1ccccc1,inactive
18,O=C(NCC1CCOCC1)c1cnc(Nc2ccc(Cl)cc2Cl)nc1C(F)(F)F,inactive
19,Cc1cc(O)ccc1Cl,inactive
20,CC[N+]1(CCOC(=O)C(O)(c2ccccc2)c2ccccc2)CCCCC1,inactive
21,CCCC[N+]1(C)[C@H]2CC(OC(=O)[C@H](CO)c3ccccc3)C[C@H]1[C@H]1O[C@H]12 (some centres not stated),inactive
22,c1ccc2c(CN3CCNCC3)cccc2c1,inactive
23,COc1ccc(N(C(=O)Oc2c(C)cccc2C)c2ccnc(Nc3ccc(N4CCN(C)CC4)cc3)n2)c(OC)c1,5.25 µM (active)
24,CN(C)NC(=O)CCC(=O)O,inactive
25,O=C(Oc1ccc([N+](=O)[O-])cc1)N1CCC(C(O)(c2ccc3c(c2)OCO3)c2ccc3c(c2)OCO3)CC1,inactive
26,C[C@]12CC[C@@H]3[C@@H](CCC4=CC(=O)CC[C@@H]43)[C@@H]1CC[C@@H]2OC(=O)CCc1ccccc1,inactive
27,CC(=O)Nc1ccc(OC[C@](C)(O)C(=O)Nc2ccc([N+](=O)[O-])c(C(F)(F)F)c2)cc1,inactive
28,C[C@](O)(COc1ccc(C#N)cc1)C(=O)Nc1ccc(C#N)c(C(F)(F)F)c1,20.9 µM (active)
29,O=[N+]([O-])/N=C1\NCCN1Cc1ccc(Cl)nc1,inactive

# Assay: NCATS anti-infectives library activity on HEK293 viability as a counter-qHTS vs the C. elegans viability qHTS (AID 1745854)
# Details: HEK293 viability counter-screen; series mostly up to 41.8 µM
# In short: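 Cytotoxicity counter-screen to a worm viability qHTS: CellTiter-Glo luminescence read 10 min after reagent addition. Compounds (final up to 41.7 uM, a 1:5 dilution series) incubated 24 hr at 37C with 1,500 HEK293 cells per well; digitonin control.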
row,SMILES,Potency
1,O=C1C=CC[C@@H]2[C@H]3CCCN4CCC[C@@H](CN12)[C@@H]34,inactive
2,O=S(=O)(F)Cc1ccccc1,inactive
3,O=C(Oc1ccc([N+](=O)[O-])cc1)N1CCC(C(O)(c2ccc3c(c2)OCO3)c2ccc3c(c2)OCO3)CC1,inactive
